BaF3 tox – reduces parental Ba/F3 cell viability, JAK2V617F counter-screen. 220,000 compounds, 1.1% hits. CellTiter-Glo ATP luminescence. inhibition, % at 5.6 µM;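 active = inhibition above a per-campaign cutoff, the mean inhibition of all tested compounds plus 3 SD, cut at about 27% in these data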;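 also: 0% = DMSO wells and 100% = JAK Inhibitor I control wells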
aSyn UTR inh – MLPCN primary screen, SNCA 5' untranslated region. alpha-synuclein 5'UTR reporter, inhibitor activity. inhibition, % (tested at 7.5 µM). 300,000 compounds, 0.82% hits. AID 1813; in the data active = inhibition above about 60%;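 also: H4 neuroglioblastoma cells stably carrying SNCA 5'UTR luciferase fusion; 0% = DMSO wells and 100% = positive control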
IEC-6 cytotox – IEC-6 cytotoxicity, counter-screen for KLF5 inhibitors; 290,000 compounds, 0.78% hits; luminescence viability; inhibition, % at 5 µM; in the data active = inhibition above about 22%;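 also: 0% = plate median of test compound wells and 100% = cytotoxic reference compound wells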
KLF5 inhibitor – suppresses KLF5 promoter-driven expression; 290,000 compounds, 0.23% hits; DLD-1 KLF5 promoter-luciferase reporter, luminescence; AID 1700; inhibition, % at 5 µM;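 active = inhibition above a per-plate limit of that plate's mean compound inhibition plus 3 SD, cut at about 60% in these data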;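 also: 0% = DMSO wells and 100% = LY294002 at 200 µM; higher means less KLF5 promoter-driven luciferase light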
Ba/F3 V617F tox – reduce viability of Ba/F3 cells dependent on JAK2V617F; inhibition, % at 5.6 µM; 220,000 compounds, 1.1% hits; Ba/F3 EpoR-JAK2V617F viability, ATP luminescence; AID 1446;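 active = inhibition above the campaign mean plus 3 SD over all tested compounds, cut at about 24% in these data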;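 also: cytokine-independent growth of Ba/F3 cells driven by EpoR plus mutant JAK2; 0% = DMSO-treated cells and 100% = JAK inhibitor I control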
APP 5UTR inh – APP translation inhibition; 190,000 compounds, 0.82% hits; inhibition, % at 2 µM; SH-SY5Y APP 5'UTR-luciferase reporter, luminescence;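 active = inhibition above a set limit, derived from the sample mean plus 3 SD, cut at about 45% in these data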
* hit, by the source's call; x = not tested or not shown. Only some compounds are listed: those with a hit (about 2.2% of all), similar ones and a draw of the others.

SMILES	BaF3 tox	aSyn UTR inh	IEC-6 cytotox	KLF5 inhibitor	Ba/F3 V617F tox	APP 5UTR inh
CC[n+]1ccc(C)c2cc(S(=O)C(F)(F)F)ccc21 (stereo not drawn)	27.2*	10.6	-1.6	-15.1	15.5	-0.6
COc1ccc2nc(N=Nc3c(O)ccc4ccccc34)sc2c1	0.6	-47.1	9.6	-1.9	-2.6	69.3*
CCc1nnc(N/N=C/c2c(Cl)cccc2Cl)n1N	5.0	3.9	61.9*	-13.3	2.6	-10.4
O=S(=O)(/N=C(/Nc1cccc2ccccc12)c1ccccc1)c1ccc(F)cc1	x	16.4	0.2	-35.1	x	x
O=C(NCc1cccnc1)C(=O)NCC1OCCCN1S(=O)(=O)c1ccccc1 (stereo not drawn)	8.0	7.9	8.3	28.2	3.2	5.5
COc1ccc(C(=O)C(CN2CCOCC2)c2ccccc2)cc1 (stereo not drawn)	41.8*	-80.2	7.6	-3.4	90.1*	89.7*
Oc1c(I)cc(Cl)c2cccnc12	6.2	-18.7	-1.3	-13.1	-3.4	8.7
c1ccc2[nH]c(-c3ccc4c(c3)OCO4)nc2c1	x	78.5*	x	x	x	x
Nc1nc(NCC(=O)O)nc(NC2CCCCC2)c1[N+](=O)[O-]	x	21.4	0.3	-10.6	x	x
CCCCOc1ccc(-c2cnc3ccccc3n2)cc1	4.2	101.3*	0.2	-26.0	-0.9	x
CCCn1c(SCC(=O)NCc2ccc(Cl)cc2)n[nH]c1=O	-3.6	18.1	-7.9	-7.8	0.4	7.4
CC(C)=CCC/C(C)=C/CC(C)(C)CNCCN1CCNCC1	9.9	-64.2	4.7	-7.8	6.8	4.4
COc1ccc(S(=O)(=O)N2c3ccc(F)cc3CCC2C)cc1 (stereo not drawn)	x	112.2*	x	x	x	x
c1ccc2c(c1)CC1(CCCC1)N=C2N1CCOCC1	1.0	9.3	-5.7	-21.6	-4.2	x
COc1ccc(/C=C2/CCc3ccccc3C2=O)cc1OC	6.0	-18.2	-2.5	-6.1	0.4	-100.8
Cc1cccc2sc(NNC(=O)c3ccc(S(=O)(=O)N4CCCC(C)C4)cc3)nc12 (stereo not drawn)	8.5	77.6*	-0.1	18.9	-2.4	34.7
COc1ccnc(N=CNOCc2ccc(F)cc2Cl)c1C#N	1.2	-56.0	-1.7	-12.4	-4.2	82.1*
Cc1ccc(S(=O)(=O)NCCC(=O)NNC(=O)c2ccccc2O)cc1C	x	-0.4	x	x	x	x
O=C(N/N=C/c1c[nH]c2ccccc12)c1cc(-c2ccc3ccccc3c2)n[nH]1	13.0	-37.0	2.0	-122.1	8.9	88.3*
Cc1cnc(NC(=O)c2ccc(OCC3CCCO3)cc2)s1 (stereo not drawn)	6.0	79.1*	5.4	19.2	1.9	-128.0
CN(C)c1ccc(/C=C2/SC(=O)N(CCN=C3NS(=O)(=O)c4ccccc43)C2=O)cc1	4.2	-66.0	-5.5	-19.8	-1.9	-35.2
Clc1ccc(-n2ncc3c(N4CCCCCC4)ncnc32)cc1	0.1	77.9*	3.2	2.6	-3.6	-26.9
O=C(Cc1cccc(C(F)(F)F)c1)Nc1ccccc1N1CCCC1	x	22.6	-2.0	-33.4	x	x
O=C(Cc1c(F)cccc1Cl)Nc1ccc(S(=O)(=O)Nc2nccs2)cc1	x	11.3	4.0	-12.3	x	x
Cc1ccc[n+](Cc2ccc([N+](=O)[O-])cc2)c1	10.6	8.7	0.2	-28.0	2.5	-15.6
SMILES	BaF3 tox	aSyn UTR inh	IEC-6 cytotox	KLF5 inhibitor	Ba/F3 V617F tox	APP 5UTR inh
CCOc1ccc(-n2ccnc2SCC(=O)NCc2ccc3c(c2)OCO3)cc1	6.7	24.8	-7.3	5.1	1.4	15.5
CCOc1ccc(N2C(N)=NC(N)=NC2(C)C)cc1	98.4*	66.2*	-4.0	-41.6	94.2*	5.5
COC(=O)CN1C(=O)N/C(=C/c2cc(OC)c(OC)cc2C)C1=O	89.7*	10.6	4.5	-5.6	-2.3	-30.6
CC(=O)Nc1ccc(S(=O)(=O)N2CCC(NC(=O)C(Cc3cccc(F)c3)NC(C)=O)CC2)cc1 (stereo not drawn)	x	6.2	-2.7	1.1	x	x
N=c1c2c(-c3ccccc3)c(-c3ccccc3)n(Cc3ccccc3)c2ncn1CCCn1ccnc1	4.4	33.3	8.3	38.1	2.0	83.1*
CCSc1nsc(NC(=O)Nc2ccccc2F)n1	x	-183.3	-3.0	-154.7	x	x
COC(=O)c1ccc(C2C(C#N)=C(N)Oc3cc(N)ccc32)cc1 (stereo not drawn)	x	-4.4	-3.2	3.4	x	x
S=C1NCCNC(=S)NCCOCCN1	7.3	7.3	0.8	-13.0	4.0	-3.4
Cc1ccc(C(=O)N/N=C/c2cn(Cc3ccccc3)c3ccccc23)cn1	1.8	64.3*	1.7	-36.9	-2.1	x
